# Reference: the supplement of paper PMC11732987, “Enantioselective OTUD7B fragment discovery through chemoproteomics screening and high-throughput optimisation” (Communications Chemistry, 2025)
# Values without a mark were called inactive.
# What was measured:
# Test in all cases: log2 ratio of Biotin-Ahx-Ub-VS probe labelling (fragment/DMSO); higher = less target engagement (more negative = stronger competition), active = hit call of the paper (q ≤ 0.05, log2 ratio ≤ -1)
# Conditions in all cases: compound concentration: 200 uM; treatment time: 3 h
# ALG13 = biological target: T1, ALG13 (UniProt Q9NP73)
# T1 sequence (whole entry): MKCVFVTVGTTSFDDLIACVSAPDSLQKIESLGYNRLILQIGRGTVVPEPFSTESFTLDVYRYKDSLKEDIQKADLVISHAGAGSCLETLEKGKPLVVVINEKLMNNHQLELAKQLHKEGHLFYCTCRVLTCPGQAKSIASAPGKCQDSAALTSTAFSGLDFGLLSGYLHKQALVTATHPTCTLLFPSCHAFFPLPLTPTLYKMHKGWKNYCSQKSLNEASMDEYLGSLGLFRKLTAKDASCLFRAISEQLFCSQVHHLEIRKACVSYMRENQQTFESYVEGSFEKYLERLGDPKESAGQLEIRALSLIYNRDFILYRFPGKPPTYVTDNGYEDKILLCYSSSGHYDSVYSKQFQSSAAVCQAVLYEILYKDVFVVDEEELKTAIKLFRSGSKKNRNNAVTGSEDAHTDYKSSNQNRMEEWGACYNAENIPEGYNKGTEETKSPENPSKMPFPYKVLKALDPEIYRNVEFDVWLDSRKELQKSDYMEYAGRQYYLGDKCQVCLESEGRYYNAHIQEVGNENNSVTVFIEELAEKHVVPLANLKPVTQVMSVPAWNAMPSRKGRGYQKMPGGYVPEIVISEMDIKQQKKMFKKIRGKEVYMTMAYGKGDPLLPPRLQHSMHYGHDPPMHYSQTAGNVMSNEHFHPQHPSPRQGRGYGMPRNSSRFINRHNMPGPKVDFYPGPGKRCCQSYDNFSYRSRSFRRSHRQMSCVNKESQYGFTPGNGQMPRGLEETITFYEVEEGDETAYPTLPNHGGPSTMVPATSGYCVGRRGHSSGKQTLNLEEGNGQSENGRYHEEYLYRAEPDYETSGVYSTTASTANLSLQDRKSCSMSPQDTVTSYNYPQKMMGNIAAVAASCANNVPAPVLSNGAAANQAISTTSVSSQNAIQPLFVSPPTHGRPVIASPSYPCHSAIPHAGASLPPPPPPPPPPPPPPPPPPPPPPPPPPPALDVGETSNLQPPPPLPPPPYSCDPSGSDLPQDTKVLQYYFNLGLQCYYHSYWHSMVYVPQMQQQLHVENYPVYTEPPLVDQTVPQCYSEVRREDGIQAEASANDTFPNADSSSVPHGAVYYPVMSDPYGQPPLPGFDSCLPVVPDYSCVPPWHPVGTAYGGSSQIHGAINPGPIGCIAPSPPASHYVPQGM
# Procedure, shortened: (§1)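 Lysate from HEK293T cells, 495 µg per sample in Tris/CHAPS/IGEPAL buffer with protease inhibitors, was treated for 3 h in triplicate with fragment at 200 µM or vehicle. Biotin-Ahx-Ub-VS was next added at 0.5 µM final for 1 h. The labelled DUBs were enriched with NeutrAvidin, digested with LysC and trypsin, and run by diaPASEF LC-MS/MS, with values given as average log2 fragment/vehicle ratios by unpaired t-test on global-median-normalised Spectronaut quantities of proteins with ≥2 unique peptides.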
# ATXN3 = ATXN3 (UniProt P54252)
# ATXN3, sequence (P54252 whole entry): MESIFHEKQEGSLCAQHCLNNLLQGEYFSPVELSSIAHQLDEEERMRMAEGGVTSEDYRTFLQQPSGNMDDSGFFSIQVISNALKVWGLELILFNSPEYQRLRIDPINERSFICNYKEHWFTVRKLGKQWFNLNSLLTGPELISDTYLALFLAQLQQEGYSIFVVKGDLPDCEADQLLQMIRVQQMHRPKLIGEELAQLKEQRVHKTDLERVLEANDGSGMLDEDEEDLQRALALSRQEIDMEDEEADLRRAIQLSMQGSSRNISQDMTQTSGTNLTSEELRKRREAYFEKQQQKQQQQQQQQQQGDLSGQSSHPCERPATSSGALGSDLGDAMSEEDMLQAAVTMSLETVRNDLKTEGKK
# Procedure, shortened: as §1
# BAP1 = biological target: T2, BAP1 (UniProt Q92560)
# T2 sequence (whole entry): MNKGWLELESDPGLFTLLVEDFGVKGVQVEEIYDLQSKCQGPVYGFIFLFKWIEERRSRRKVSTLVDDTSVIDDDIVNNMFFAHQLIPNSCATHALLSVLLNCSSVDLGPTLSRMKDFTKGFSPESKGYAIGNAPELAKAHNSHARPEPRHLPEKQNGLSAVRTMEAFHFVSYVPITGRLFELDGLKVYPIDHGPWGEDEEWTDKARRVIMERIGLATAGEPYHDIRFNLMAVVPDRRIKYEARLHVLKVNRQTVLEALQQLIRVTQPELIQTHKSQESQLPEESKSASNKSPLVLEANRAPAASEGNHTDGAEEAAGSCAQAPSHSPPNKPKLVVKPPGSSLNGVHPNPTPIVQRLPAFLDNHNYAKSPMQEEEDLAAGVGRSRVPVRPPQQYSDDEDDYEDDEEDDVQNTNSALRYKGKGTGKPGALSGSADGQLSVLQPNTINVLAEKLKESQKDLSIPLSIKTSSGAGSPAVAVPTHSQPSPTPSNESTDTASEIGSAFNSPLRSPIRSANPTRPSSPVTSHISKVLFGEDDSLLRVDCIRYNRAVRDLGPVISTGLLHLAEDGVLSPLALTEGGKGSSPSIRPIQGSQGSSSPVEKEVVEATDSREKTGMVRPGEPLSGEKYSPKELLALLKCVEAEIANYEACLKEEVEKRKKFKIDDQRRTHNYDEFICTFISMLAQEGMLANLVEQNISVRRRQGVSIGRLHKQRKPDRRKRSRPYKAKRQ
# Procedure, shortened: as §1
# EIF3F = EIF3F (UniProt O00303)
# EIF3F, sequence (O00303 whole entry): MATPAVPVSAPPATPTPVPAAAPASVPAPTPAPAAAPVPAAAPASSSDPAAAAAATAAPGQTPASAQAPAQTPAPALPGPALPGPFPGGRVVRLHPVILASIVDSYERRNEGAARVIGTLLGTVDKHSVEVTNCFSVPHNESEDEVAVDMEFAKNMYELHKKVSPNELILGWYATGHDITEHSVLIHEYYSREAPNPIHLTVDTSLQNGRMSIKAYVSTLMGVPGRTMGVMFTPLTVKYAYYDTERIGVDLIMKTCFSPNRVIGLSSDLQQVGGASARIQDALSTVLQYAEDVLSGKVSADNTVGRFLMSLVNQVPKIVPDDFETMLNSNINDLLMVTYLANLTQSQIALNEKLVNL
# Procedure, shortened: as §1
# EIF3H = EIF3H (UniProt O15372)
# EIF3H, sequence (O15372 whole entry): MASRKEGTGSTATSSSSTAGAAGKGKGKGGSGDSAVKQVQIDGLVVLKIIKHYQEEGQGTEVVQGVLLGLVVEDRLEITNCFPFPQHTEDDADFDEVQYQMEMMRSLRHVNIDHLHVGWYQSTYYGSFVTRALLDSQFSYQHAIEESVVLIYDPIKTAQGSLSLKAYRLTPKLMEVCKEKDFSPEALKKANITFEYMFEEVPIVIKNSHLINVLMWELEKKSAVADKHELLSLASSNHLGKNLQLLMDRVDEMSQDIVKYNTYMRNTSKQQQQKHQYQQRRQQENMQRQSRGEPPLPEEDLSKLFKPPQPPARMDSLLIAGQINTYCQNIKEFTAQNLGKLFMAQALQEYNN
# Procedure, shortened: as §1
# FAM105A = biological target: T3, FAM105A (UniProt Q9NUU6)
# T3 sequence (whole entry): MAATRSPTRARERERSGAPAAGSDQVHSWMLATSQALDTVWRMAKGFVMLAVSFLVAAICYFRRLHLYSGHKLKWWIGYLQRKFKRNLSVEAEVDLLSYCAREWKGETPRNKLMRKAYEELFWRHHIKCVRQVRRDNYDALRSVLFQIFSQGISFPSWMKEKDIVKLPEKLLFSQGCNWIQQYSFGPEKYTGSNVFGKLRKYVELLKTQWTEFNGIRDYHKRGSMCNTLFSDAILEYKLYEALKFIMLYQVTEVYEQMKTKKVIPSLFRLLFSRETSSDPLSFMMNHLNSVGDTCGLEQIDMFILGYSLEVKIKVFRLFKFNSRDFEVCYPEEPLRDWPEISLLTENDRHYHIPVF
# Procedure, shortened: as §1
# OTUB1 = OTUB1 (UniProt Q96FW1)
# OTUB1, sequence (Q96FW1 whole entry): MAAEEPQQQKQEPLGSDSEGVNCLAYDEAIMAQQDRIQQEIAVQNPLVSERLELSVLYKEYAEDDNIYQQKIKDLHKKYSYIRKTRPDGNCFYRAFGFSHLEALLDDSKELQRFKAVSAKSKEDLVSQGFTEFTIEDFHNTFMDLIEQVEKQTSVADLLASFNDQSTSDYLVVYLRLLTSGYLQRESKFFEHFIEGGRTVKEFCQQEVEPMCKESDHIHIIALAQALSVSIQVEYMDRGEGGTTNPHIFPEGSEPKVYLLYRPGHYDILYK
# Procedure, shortened: as §1
# OTUD4 = biological target: T4, OTUD4 (UniProt Q01804)
# T4 sequence (whole entry): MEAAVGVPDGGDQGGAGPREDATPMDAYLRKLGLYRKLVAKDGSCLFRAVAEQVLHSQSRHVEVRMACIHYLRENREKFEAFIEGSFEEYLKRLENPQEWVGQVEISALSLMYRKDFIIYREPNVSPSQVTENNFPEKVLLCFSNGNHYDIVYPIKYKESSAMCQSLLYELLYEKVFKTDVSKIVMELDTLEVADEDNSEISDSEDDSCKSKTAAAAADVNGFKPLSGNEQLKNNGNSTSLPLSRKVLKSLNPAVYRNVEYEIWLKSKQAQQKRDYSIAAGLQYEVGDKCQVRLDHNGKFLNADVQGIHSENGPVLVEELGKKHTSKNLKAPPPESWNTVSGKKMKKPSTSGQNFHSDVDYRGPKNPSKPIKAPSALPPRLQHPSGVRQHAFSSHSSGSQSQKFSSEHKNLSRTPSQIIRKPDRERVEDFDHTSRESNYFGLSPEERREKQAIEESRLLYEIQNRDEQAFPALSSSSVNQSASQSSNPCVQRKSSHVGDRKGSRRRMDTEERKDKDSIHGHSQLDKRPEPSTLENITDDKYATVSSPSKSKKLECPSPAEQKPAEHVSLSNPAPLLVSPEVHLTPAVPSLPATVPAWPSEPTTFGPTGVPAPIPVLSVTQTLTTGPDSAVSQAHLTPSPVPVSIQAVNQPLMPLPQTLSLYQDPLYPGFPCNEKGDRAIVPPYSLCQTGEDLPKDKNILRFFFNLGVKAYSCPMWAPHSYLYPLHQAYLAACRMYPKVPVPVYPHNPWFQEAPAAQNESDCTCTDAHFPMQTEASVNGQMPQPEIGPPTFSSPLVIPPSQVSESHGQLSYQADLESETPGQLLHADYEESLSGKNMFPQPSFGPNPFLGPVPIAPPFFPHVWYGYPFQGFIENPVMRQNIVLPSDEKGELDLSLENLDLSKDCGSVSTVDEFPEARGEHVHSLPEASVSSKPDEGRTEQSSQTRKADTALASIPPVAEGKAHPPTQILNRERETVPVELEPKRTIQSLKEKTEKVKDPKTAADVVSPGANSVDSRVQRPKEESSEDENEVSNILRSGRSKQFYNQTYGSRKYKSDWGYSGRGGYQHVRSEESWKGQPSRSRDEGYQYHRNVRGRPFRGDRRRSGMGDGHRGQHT
# Procedure, shortened: as §1
# OTUD5 = biological target: T5, OTUD5 (UniProt Q96G74)
# T5 sequence (whole entry): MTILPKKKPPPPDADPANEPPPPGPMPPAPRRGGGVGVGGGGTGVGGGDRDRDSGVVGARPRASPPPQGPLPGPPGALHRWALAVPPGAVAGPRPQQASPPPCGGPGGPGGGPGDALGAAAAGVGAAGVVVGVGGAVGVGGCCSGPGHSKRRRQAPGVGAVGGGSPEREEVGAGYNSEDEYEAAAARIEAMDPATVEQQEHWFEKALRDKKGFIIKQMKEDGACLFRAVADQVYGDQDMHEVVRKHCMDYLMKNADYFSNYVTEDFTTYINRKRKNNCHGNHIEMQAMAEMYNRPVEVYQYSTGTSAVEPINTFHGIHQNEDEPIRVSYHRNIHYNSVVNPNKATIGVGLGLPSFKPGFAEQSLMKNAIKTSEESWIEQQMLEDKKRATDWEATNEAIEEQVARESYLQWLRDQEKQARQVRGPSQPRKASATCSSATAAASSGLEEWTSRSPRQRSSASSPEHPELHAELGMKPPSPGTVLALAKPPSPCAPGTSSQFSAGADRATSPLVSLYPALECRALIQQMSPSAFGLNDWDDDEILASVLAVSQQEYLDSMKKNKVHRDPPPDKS
# Procedure, shortened: as §1
smiles,measurement,setting,value
COc1ccc(CN(C)C(=O)CCl)cc1,log2 ratio of Biotin-Ahx-Ub-VS probe labelling,ALG13,-0.466
same,log2 ratio of Biotin-Ahx-Ub-VS probe labelling,ATXN3,-0.667
same,log2 ratio of Biotin-Ahx-Ub-VS probe labelling,BAP1,-1.65 (active)
same,log2 ratio of Biotin-Ahx-Ub-VS probe labelling,EIF3F,-0.171
same,log2 ratio of Biotin-Ahx-Ub-VS probe labelling,EIF3H,0.0709
same,log2 ratio of Biotin-Ahx-Ub-VS probe labelling,FAM105A,0.32
same,log2 ratio of Biotin-Ahx-Ub-VS probe labelling,OTUB1,-0.0239
same,log2 ratio of Biotin-Ahx-Ub-VS probe labelling,OTUD4,-0.413
same,log2 ratio of Biotin-Ahx-Ub-VS probe labelling,OTUD5,-0.536
